High-throughput results as filed in PubChem BioAssay.
KKLEB tox: CF airway cell cytotoxicity counter-screen. activity change (cytotoxicity), % at 5 µM. KKLEB CF airway cells viability, ATPlite luminescence, overnight; stronger effect = lower value; cells stimulated with P. aeruginosa culture filtrate. hit rate 0.36% among 360,000;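 active = corrected activity change at or below -50% at 5 µM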
CF NFkB inh: inhibitors of cystic fibrosis induced NF-kB. KKLEB NF-kB-GFP reporter, PAF-induced, GFP fluorescence overnight. AID 588850. inhibition, % at 5 µM. hit rate 0.86% among 360,000;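 active = at least 50% inhibition at 5 µM, scaled per plate between neutral and stimulator controls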;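 also: PAF is a Pseudomonas aeruginosa culture filtrate used as stimulus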
C8 TRAIL sens: sensitizes caspase-8 expressing cells to TRAIL | inhibition (viability loss, TRAIL sensitization), % at 10 µM | NB7+C8 cells + TRAIL, ATPlite viability luminescence | hit rate 1% among 360,000;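 active = compounds causing at least 50% loss of cell viability in the single-dose screen, relative to plate controls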
HIF-2a block: inhibitors of HIF-2a | hit rate 0.72% among 360,000 | inhibition, % at 18.8 µM | 786-0 RCC cells HIF-2a reporter, luciferase luminescence, overnight;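 active = inhibition of the luminescence signal of 40% or more relative to plate controls, in a single-dose primary screen at 18.75 µM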
Peg3 promoter: inhibitors of Peg3 promoter; HeLa PEG-Prom luciferase reporter, luminescence, overnight; inhibition, % at 20 µM; hit rate 1.7% among 360,000; AID 588405;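 active = inhibition of at least 50% at 20 µM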
PPC-1+TRAIL kill: compounds killing PPC-1 cancer cells with TRAIL present (potentiator screen, no TRAIL-free arm); PPC-1 cells + TRAIL, ATPLite viability luminescence; cell killing (% activity), % at 4 µM or 5 µM; hit rate 0.41% among 220,000;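 active = cell killing above 50% in the first pass at 4 µM, then a duplicate retest at 5 µM averaging 50% or more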
Each line names hits and unclear results; the compound was inactive in the other large screens; ! = not confirmed by another sample. This is a sample that favours compounds with a hit; in the whole collection about 3.1% have one here.

Cc1ccc(NC(=O)C2(C)CCN2C(=O)Cc2ccccc2Cl)cc1C (stereo not drawn)	none (no result: PPC-1+TRAIL kill)
CC1=CC(=O)C=CC1=Nc1ccc(N(C)C)cc1	none (no result: PPC-1+TRAIL kill)
O=C(NCc1ccccc1)c1cc(C2CCCCN2C(=O)OCCF)on1 (stereo not drawn)	none (no result: PPC-1+TRAIL kill)
CSCCC(c1nc2ccccc2[nH]1)n1c(-c2ccc3ncccc3c2)nc2ccccc21 (stereo not drawn)	none (no result: KKLEB tox, CF NFkB inh, Peg3 promoter, PPC-1+TRAIL kill)
O=C(Nc1cccc2ccccc12)c1ccc([N+](=O)[O-])o1	CF NFkB inh 82.7 (no result: PPC-1+TRAIL kill)
COC(=O)C[C@@H]1CC[C@@H](NC(=O)Nc2cc(F)ccc2F)[C@@H](CO)O1	none (no result: KKLEB tox, CF NFkB inh, Peg3 promoter, PPC-1+TRAIL kill)
O=C(NC1CC1)c1cccc(NC(=O)C2CCCCC2)c1	none (no result: PPC-1+TRAIL kill)
O=C(Nc1cccc(Cl)c1)c1nc[nH]c1C(=O)NCCCNC(=O)c1[nH]cnc1C(=O)Nc1cccc(Cl)c1	C8 TRAIL sens 50.0, Peg3 promoter 56.6 (no result: PPC-1+TRAIL kill)
CCN(CC)CCOc1ccc(/C(=C(\Cl)c2ccccc2)c2ccccc2)cc1	Peg3 promoter 81 (no result: PPC-1+TRAIL kill)
CCOc1ccc(-n2c(C)c(C(=O)OC)c3cc(O)ccc32)cc1	none
O=[N+]([O-])c1cnc(Sc2ccncn2)c([N+](=O)[O-])c1	Peg3 promoter 113 (no result: PPC-1+TRAIL kill)
O=C(CN1C(=O)/C(=C/c2ccc(C(F)(F)F)cc2)Sc2ccccc21)NCCCN1CCOCC1	none (no result: PPC-1+TRAIL kill)
COc1ccccc1-c1cc(C(F)(F)F)nc(S(=O)(=O)CCCC(=O)NC(C)C)n1	KKLEB tox -93.9, CF NFkB inh 88.2, HIF-2a block 89.7, Peg3 promoter 112.7
Cc1ccc(NC(=O)c2ccc([N+](=O)[O-])o2)cc1C	KKLEB tox -62.7, CF NFkB inh 81.8, Peg3 promoter 96.9
O=C(Nc1ccccc1-c1nc2ccccc2[nH]1)c1ccc(S(=O)(=O)N2CCCCC2)cc1	none
CSc1ccc(CN2CCC(Oc3ccc(C(=O)N4CCCC4)cc3)CC2)cc1	none (no result: PPC-1+TRAIL kill)
Nc1nc(N)c(-c2cccc(C(F)(F)F)c2)c(Cc2cccc(C(F)(F)F)c2)n1	C8 TRAIL sens 77.7 (no result: PPC-1+TRAIL kill)
COc1ccc(NC(=O)/C(C#N)=C/c2ccc(-c3ccc(Cl)c(C(=O)O)c3)o2)cc1	C8 TRAIL sens 60 (no result: PPC-1+TRAIL kill)
Cc1ccc(N=Cc2c(C)[nH]n(-c3nc4ccccc4[nH]3)c2=O)cc1	C8 TRAIL sens 89, PPC-1+TRAIL kill 79
CC(C)(C)OC(=O)NCCc1nnc(SCc2ccccc2Cl)o1	none
COc1ccc(C(=O)O/N=C(\N)c2ccccc2Cl)cc1OC	C8 TRAIL sens 78 (no result: PPC-1+TRAIL kill)
O=C1OC2C(O)COC23OC(O)CCC13O (stereo not drawn)	none (no result: PPC-1+TRAIL kill)
CN1CCN(/N=C/c2ccc(N(c3ccccc3)c3ccccc3)cc2)CC1	HIF-2a block 90, Peg3 promoter 97
CCOC(=O)c1cc2sccc2n1CC(=O)N1c2ccccc2CC1C (stereo not drawn)	Peg3 promoter 72.0
O=C(Nc1nnc([C@H]2C[C@H](O)[C@@H](CO)O2)s1)Nc1ccccc1Oc1ccccc1	none (no result: PPC-1+TRAIL kill)
O=C(COC(=O)COc1ccc(Br)cc1)NCc1ccccc1	none (no result: PPC-1+TRAIL kill)
O=C1c2c(O)ccc(O)c2C(=O)c2c(NCCNCCO)ccc(NCCNCCO)c21	CF NFkB inh 82!, C8 TRAIL sens 82, HIF-2a block 63, Peg3 promoter 100 (no result: PPC-1+TRAIL kill)
O=[N+]([O-])c1ccc(O)c(/C=N/Nc2ccccn2)c1	KKLEB tox -65, CF NFkB inh 69
CCc1ccc(CNC(=O)Cc2ccc(NC(=O)C3=C(C)OCCS3)cc2)cc1	C8 TRAIL sens 52.8 (no result: PPC-1+TRAIL kill)
Cc1cccc(NC(=S)NC(=O)c2oc3ccccc3c2C)n1	C8 TRAIL sens 64 (no result: PPC-1+TRAIL kill)
CCCCN1C(C)=CC(=C2C(=O)c3ccccc3C2=O)C=C1C	C8 TRAIL sens 66
COc1ccc(CCNC(=O)[C@H](C)NC(=O)N2CCn3c2nc2ccccc23)cc1OC	none (no result: PPC-1+TRAIL kill)
CS(=O)(=O)Nc1cccc(NC(=O)C2Cc3c(-c4ccco4)ccnc3O2)c1 (stereo not drawn)	C8 TRAIL sens 53 (no result: PPC-1+TRAIL kill)
Cc1cccnc1NC(=S)NC(=O)c1cccs1	C8 TRAIL sens 69.1
CC(C)c1ccc(NC(=O)C(c2ccc3c(c2)OCO3)N2CCCCC2)cc1 (stereo not drawn)	none
COCCNC(=O)C1CCCN(Cc2ccc(-c3ccccc3)cc2)CC1 (stereo not drawn)	none (no result: PPC-1+TRAIL kill)
COc1cccc2sc3cc(C#CC4(O)CCCCC4)ccc3c(=O)c12	Peg3 promoter 89 (no result: PPC-1+TRAIL kill)
Cc1ccccc1COc1cccc(/C=N/NC(=O)c2nnn(-c3nonc3N)c2C)c1	Peg3 promoter 74 (no result: PPC-1+TRAIL kill)
Cc1ccc(CNc2nc3ccccc3n2C)cc1	C8 TRAIL sens 58 (no result: PPC-1+TRAIL kill)
